# Screens from PubChem BioAssay.
# PKA inh = inhibitors of human protein kinase A; 65,000 compounds, 0.1% hits; P17612; AID 524; PKA Kemptide phosphorylation, Kinase-Glo ATP luminescence; inhibition, % at 6 µM;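 active = inhibition above the screen-wide mean inhibition plus 3 SD, cut at about 21% in these data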
# ROCK2 blocker = blocks human Rho kinase 2 activity. purified ROCK2, Kinase-Glo ATP depletion luminescence. inhibition, % at 6 µM. 60,000 compounds, 0.35% hits;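 active = inhibition above the screen-wide mean inhibition plus 3 SD, cut at about 18% in these data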;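 also: plate controls were DMSO wells for no effect and Y-27632 control wells after no-enzyme background subtraction for full effect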
# Target sequence (O75116 whole entry, looked up): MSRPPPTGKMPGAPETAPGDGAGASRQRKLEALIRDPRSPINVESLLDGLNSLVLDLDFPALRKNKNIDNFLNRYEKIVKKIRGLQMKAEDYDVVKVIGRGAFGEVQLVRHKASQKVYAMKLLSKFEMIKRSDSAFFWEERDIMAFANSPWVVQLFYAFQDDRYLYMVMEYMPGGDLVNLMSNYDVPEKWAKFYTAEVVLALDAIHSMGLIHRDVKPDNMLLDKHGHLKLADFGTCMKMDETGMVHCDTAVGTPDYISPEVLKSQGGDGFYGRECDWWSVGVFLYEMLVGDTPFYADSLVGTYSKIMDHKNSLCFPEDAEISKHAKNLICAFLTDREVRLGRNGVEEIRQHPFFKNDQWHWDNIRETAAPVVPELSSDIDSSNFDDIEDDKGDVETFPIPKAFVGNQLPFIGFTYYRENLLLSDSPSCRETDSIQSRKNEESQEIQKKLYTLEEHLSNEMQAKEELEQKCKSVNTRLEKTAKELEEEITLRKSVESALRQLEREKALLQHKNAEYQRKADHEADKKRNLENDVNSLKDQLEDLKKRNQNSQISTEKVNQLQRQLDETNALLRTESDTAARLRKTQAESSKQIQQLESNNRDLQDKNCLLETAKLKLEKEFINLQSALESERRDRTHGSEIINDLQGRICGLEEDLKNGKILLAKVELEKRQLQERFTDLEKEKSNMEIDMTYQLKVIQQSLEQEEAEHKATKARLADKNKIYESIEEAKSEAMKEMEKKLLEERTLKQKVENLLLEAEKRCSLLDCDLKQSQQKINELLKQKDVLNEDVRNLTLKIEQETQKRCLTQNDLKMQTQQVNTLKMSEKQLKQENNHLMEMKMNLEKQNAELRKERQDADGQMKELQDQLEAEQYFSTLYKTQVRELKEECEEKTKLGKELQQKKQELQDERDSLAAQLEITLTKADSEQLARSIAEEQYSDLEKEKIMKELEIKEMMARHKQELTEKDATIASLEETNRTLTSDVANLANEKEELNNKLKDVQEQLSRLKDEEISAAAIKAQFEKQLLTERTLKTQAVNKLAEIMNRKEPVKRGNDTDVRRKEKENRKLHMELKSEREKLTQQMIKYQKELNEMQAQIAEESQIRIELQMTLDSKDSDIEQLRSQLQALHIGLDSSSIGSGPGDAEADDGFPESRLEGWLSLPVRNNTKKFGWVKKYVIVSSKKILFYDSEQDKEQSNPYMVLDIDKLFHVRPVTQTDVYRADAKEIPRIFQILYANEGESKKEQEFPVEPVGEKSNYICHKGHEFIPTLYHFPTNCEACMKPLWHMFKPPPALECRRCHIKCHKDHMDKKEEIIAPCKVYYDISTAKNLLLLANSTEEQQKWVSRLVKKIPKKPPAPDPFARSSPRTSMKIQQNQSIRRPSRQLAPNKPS
# D1 mod = allosteric modulators of human D1 dopamine receptor | HEK293 D1, CRE-luciferase, dopamine EC30 potentiation; actives deviate in either direction | B-score at 10 µM | 58,000 compounds, 5.9% hits;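 active = luminescence count or its row- and column-corrected plate score outside the 99.7% band of the plate's sample wells, on either side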
# hDAT+cocaine = modulates human dopamine transporter uptake under cocaine; Q01959; LLC-PK1 hDAT cells, [14C]-dopamine uptake with cocaine IC80; actives deviate in either direction; B-score at 10 µM; 110,000 compounds, 1.3% hits; AID 449768;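 active = Z score or B-score, a plate-position-corrected score, falls beyond the plate's 99.7% confidence bounds, in either direction; inactive = both scores lie inside the 99.7% bounds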;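 also: scored against the spread of the other compound wells on the same plate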
# D1 PAM confirm = D1 receptor (human) allosteric modulation, confirmed; shares compounds with D1 mod; HEK293 D1 CRE-luciferase, dopamine EC30 potentiation; stronger effect = higher value; luminescence at 10 µM; 2,200 compounds, 88% hits;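 active = luminescence in either of two replicates above the same-plate mean plus 3 SD of the low-dose dopamine control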
# D1 no dopamine = D1 (human) signaling in absence of dopamine; 1,900 compounds, 0.8% hits; HEK293 D1 CRE-luciferase, luminescence, no dopamine; stronger effect = higher value; shares compounds with D1 mod; luminescence at 10 µM; in the data active = luminescence above about 3900
# Isoprot counter = counter-screen for D1 modulators: isoproterenol response in HEK293 cells; shares compounds with D1 mod; HEK293 D1 CRE-luciferase, isoproterenol EC30 counter-screen; 2,200 compounds, 63% hits; calls only at 10 µM; AID 647;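 active = luminescence in either replicate above plate mean of wells with a partly effective reference agonist dose plus 3 SD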;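 also: isoproterenol raises cAMP through native beta-adrenoceptor Gs so signal bypasses D1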
# * hit, by the source's call; i = inactive; x = no result shown; + = active, no number. The entries come from a sample that favours hits as a whole.
SMILES,PKA inh,ROCK2 blocker,D1 mod,hDAT+cocaine,D1 PAM confirm,D1 no dopamine,Isoprot counter
O=C(Nc1cccnc1)c1ccccc1F,10,5,-0.13,0.35,x,x,x
COc1cccc(N2C(=O)C3ON(c4ccccc4)C(c4cccs4)C3C2=O)c1 (stereo not given),6,0,15*,2,6168*,1676,i
CN(C)c1ccc2c(c1)OC(N)=C(C#N)C2c1cccc(F)c1 (stereo not given),4,0,8.8*,-2.1,14124*,x,+
CCCCCn1c(SCCOCC)nc2c1c(=O)[nH]c(=O)n2C,-4,0,9.6*,-0.062,20192*,1580,+
COc1ccc(-c2cnnn2-c2ccc(N)cc2)cc1OC,6,4,11*,-0.0036,19800*,1764,+
CCOC(=O)c1ccc(N=C2NC(=O)CS2)cc1,12,3,-0.061,0.43,x,x,x
CN1CCN(c2nc3c(c(=O)[nH]c(=O)n3C)n2CCSc2ncccn2)CC1,4,-7,-0.039,x,x,x,x
CC(C)(C)c1cnnn1-c1ccc(C=O)cc1,x,x,x,-2.7*,x,x,x
C/C=C/Cn1c(N2CCCCCC2)nc2c1c(=O)[nH]c(=O)n2C,-1,-4,15*,x,16408*,1784,+
Cc1ccc(S(=O)(=O)NC(=O)c2ccc(Br)o2)cc1,x,x,x,-0.63,x,x,x
COc1ccccc1NC(=O)c1sc2ncn(Cc3ccccc3C)c(=O)c2c1C,x,x,x,0.46,x,x,x
Cc1ccc(S(=O)(=O)N2C(=S)SCC2(C)C)cc1,3,-1,1.3,-0.43,x,x,x
Nc1cccc(Nc2nc(OC(C(F)(F)F)C(F)(F)F)nc(OC(C(F)(F)F)C(F)(F)F)n2)c1,x,x,x,0.2,x,x,x
Brc1ccc(-c2nnc3n2-c2ccccc2CC3)cc1,8,5,3.9*,0.58,13056*,1744,+
Cc1[nH]n(-c2ccccc2)c(=O)c1S(=O)(=O)c1ccccc1,8,x,4.1*,-1.1,11060*,1692,i
N#Cc1c(-c2ccccc2)nc(N2CCCCCC2)[nH]c1=O,10,1,13*,-0.077,26112*,1656,+
COc1ccc(C(=O)Nn2cnnc2)c(OC)c1,x,x,x,0.16,x,x,x
CSC(=NC#N)N1CCN(c2cccc(Cl)c2)CC1,x,x,x,1.7,x,x,x
C/C=C/Cn1c(N(C)Cc2ccccc2)nc2c1c(=O)[nH]c(=O)n2C,7,5,7.3*,-0.35,21832*,1976,+
CCCSc1nc2c(cnn2-c2ccc(C)cc2)c(=O)[nH]1,-2,2,10*,-0.89,20136*,1696,+
NC(=O)C1CCN(c2nc(C3CC3)nc3c2nnn3Cc2ccccc2)CC1,6,-1,15*,-0.35,24680*,1492,+
Cc1ccnc(NS(=O)(=O)c2ccc(NC(=O)c3c(-c4ccccc4Cl)noc3C)cc2)n1,x,x,x,0.96,x,x,x
Cc1ccc(OCCN2C(=O)OC(C)(C)C2(C)O)cc1 (stereo not given),3,5,5.5*,-0.21,7404*,1572,i
Clc1ccc(Cn2ncc3c(N4CCOCC4)ncnc32)cc1,2,4,-0.29,0.35,x,x,x
O=c1nc(-c2ccccc2)c2cc(Cl)ccc2[nH]1,-6,1,6.7*,0.013,9072*,x,+
SMILES,PKA inh,ROCK2 blocker,D1 mod,hDAT+cocaine,D1 PAM confirm,D1 no dopamine,Isoprot counter
CC1(C)CC(=O)c2cc(OCC(=O)NCCCN3CCN(c4ccccc4F)CC3)ccc2O1,-2,-2,5.6*,-0.46,6164*,x,+
COC(=O)c1sccc1OC(C)C(C)=O (stereo not given),x,x,x,-0.046,x,x,x
O=c1[nH]cnc2scc(-c3ccc(F)cc3)c12,7,11,-0.011,-0.3,x,x,x
CCOc1ccccc1NC(=O)CN(C)S(=O)(=O)c1cccc2nsnc12,11,3,4.7*,0.38,6432*,1328,i
O=c1c(-c2ccnn2-c2cccc(Cl)c2)cnc2n1CCS2,x,x,x,0.31,x,x,x
CCOC(=O)c1c(NC(=O)c2nn(CC)cc2Br)c(C#N)cn1-c1ccccc1,1,7,6.7*,1.6,8888*,816,+
CCc1c(C)c2c(C)nn(-c3ccccc3)c2[nH]c1=O,7,4,3.2*,-0.12,7084*,1748,+
COC(=O)C(NNc1ccccc1)(NC(=O)c1cccc(F)c1)C(F)(F)F (stereo not given),x,x,x,-0.32,x,x,x
Cc1ccc(SCc2ccc(C(=O)NCc3ccncc3)cc2)cc1,x,x,x,-0.049,x,x,x
COc1ccc(CCNC(=O)c2cnc3n(c2=O)CCS3)cc1OC,6,6,4.7*,1,9460*,1716,+
COc1ccc2c(c1)C(C)(CCN)C(=O)N2C (stereo not given),x,x,x,-0.19,x,x,x
Cc1ccc2cc(CCNC(=O)c3ccc(Br)o3)c(=O)[nH]c2c1,4,7,0.61,x,x,x,x
CC(=NCc1ccncc1)C1=C(O)c2ccccc2C1=O,x,x,x,0.89,x,x,x
O=S(=O)(Nc1cccc(-c2nc3cccnc3s2)c1)c1ccc2c(c1)OCCO2,10,-7,4.6*,0.57,8604*,1424,i
CN(C(=O)Cc1ccccc1)n1cnnc1,x,x,x,-0.29,x,x,x
CCc1cccc2c(C#N)cn(CCOc3ccccc3OC)c12,-1,0,-0.79,-0.74,x,x,x
Cc1cc(Nc2ccc(F)c(Cl)c2)n2ncnc2n1,-5,2,4.3*,-0.34,8188*,1652,+
CCCSc1oc(-c2ccco2)nc1S(=O)(=O)c1ccccc1,2,9,17*,0.64,14944*,1692,+
O=[N+]([O-])c1cccnc1NCCNc1ncc(C(F)(F)F)cc1Cl,x,x,x,0.31,x,x,x
N#CCSc1nc2cc(C(=O)N3CCCC3)ccc2c(=O)n1Cc1ccccc1,1,2,x,-0.24,x,x,x
COc1ccc(CCNC(=O)c2cc(-c3ccc(C)cc3O)n[nH]2)cc1OC,x,x,x,0.86,x,x,x
O=C1CC2(CCCC2)Oc2ccc(F)cc21,x,x,x,0.67,x,x,x
CCCCn1c(=O)n(CC(=O)Nc2ccc(OC)c(Cl)c2)c(=O)c2c1nc(CO)n2CCC,x,x,x,0.64,x,x,x
COCCn1c(-c2ccco2)nc2nc3ccccc3nc21,2,0,9.2*,x,16228*,1728,+
CCOC(=O)c1ccc(CNC(=O)c2cc3cccc(OC)c3oc2=O)o1,2,0,-0.39,x,x,x,x
CCCCN(CCCC)C(=O)c1ccccc1NC(=O)CN1C(=O)c2ccccc2C1=O,x,x,x,0.24,x,x,x
